This passage reports Potency and viability results from PubChem BioAssay (NCATS).

Molecules are shown by their SMILES. Results filed as inconclusive are left out. Values without a mark were called inactive. Activity calls are given as the source filed them. Calls come from the whole dose curve; as a rule, active = well fitted cell-killing curve with a large enough effect; inconclusive = small, poorly fitted or top-dose-only effect, or effect the other way; inactive = no such curve, though single readings can be large or run the other way.

Broadly, the viability is a read-out of living cells in per cent, often relative to untreated cells.

Assay [1] can be described thus: Quantitative High-Throughput drug screen in 47 multiple myeloma cell lines against the NCATS MIPE library collection: LP1_DSMZ cell viability assay (AID 1918982). Note: nearly all actives have a fitted effect of over 35% in size. Note: potency is the fitted concentration of half-maximal effect. In a few lines:
(§1)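 Myeloma cells (500/well) treated with MIPE 4.0 compounds for 48 h at 37 °C, 5% CO2. Viability read as ATP via CellTiter-Glo luminescence after 5 min at RT; DMSO-only wells = 100%, media-only = 0% viability.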

Assay [2] can be described thus: Quantitative High-Throughput drug screen in 47 multiple myeloma cell lines against the NCATS MIPE library collection: KMS28PE_JCRB cell viability assay (AID 1918983). Note: nearly all actives have a fitted effect of over 35% in size. Note: potency is the fitted concentration of half-maximal effect. The gist of the method:
as §1

Assay [3] in a line: Quantitative High-Throughput drug screen in 47 multiple myeloma cell lines against the NCATS MIPE library collection: L363_DSMZ cell viability assay (AID 1918984). Note: nearly all actives have a fitted effect of over 40% in size. The gist of the method: as §1
Assay [4] is described as follows: Quantitative High-Throughput drug screen in 47 multiple myeloma cell lines against the NCATS MIPE library collection: KMS34_JCRB cell viability assay (AID 1918985). Note: nearly all actives have a fitted effect of over 40% in size. Note: potency is the fitted concentration of half-maximal effect. The gist of the method: as §1
Assay [5] can be described thus: Quantitative High-Throughput drug screen in 47 multiple myeloma cell lines against the NCATS MIPE library collection: SKMM1_PLB cell viability assay (AID 1919863). For viability: series mostly up to about 46 µM. Note: nearly all actives have a fitted effect of over 35% in size. Note: potency is the fitted concentration of half-maximal effect. The following applies: SKMM1 myeloma viability, CellTiter-Glo ATP, 48 h; viability: stronger effect = lower value. The gist of the method: as §1
For orientation: In ATP-based viability assays light output follows the ATP content of the culture.

A short description of assay [6]: Quantitative High-Throughput drug screen in 47 multiple myeloma cell lines against the NCATS MIPE library collection: XG6_PLB cell viability assay (AID 1919865). Note: nearly all actives have a fitted effect of over 40% in size. Note: potency is the fitted concentration of half-maximal effect. In a few lines: as §1
A short description of assay [7]: Quantitative High-Throughput drug screen in 47 multiple myeloma cell lines against the NCATS MIPE library collection: PE2_PLB cell viability assay (AID 1919869). Note: nearly all actives have a fitted effect of over 35% in size. Note: potency is the fitted concentration of half-maximal effect. The gist of the method: as §1
Assay [8] in a line: Quantitative High-Throughput drug screen in 47 multiple myeloma cell lines against the NCATS MIPE library collection: PCM6_Riken cell viability assay (AID 1919870). Note: nearly all actives have a fitted effect of over 30% in size. Note: potency is the fitted concentration of half-maximal effect. The gist of the method:
as §1

Assay [9] can be described thus: Quantitative High-Throughput drug screen in 47 multiple myeloma cell lines against the NCATS MIPE library collection: RPMI8226_ATCC cell viability assay (AID 1919871). Note: nearly all actives have a fitted effect of over 30% in size. Note: potency is the fitted concentration of half-maximal effect. The gist of the method:
as §1

The nature of assay [10]: Quantitative High-Throughput drug screen in 47 multiple myeloma cell lines against the NCATS MIPE library collection: OPM2_DSMZ cell viability assay (AID 1919872). Note: nearly all actives have a fitted effect of over 30% in size. In a few lines:
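Relative luminescence from CellTiter-Glo served as the viability signal, referenced to DMSO-treated (100%) and cell-free medium (0%) controls. Treatment lasted 48 hours at 37C with 500 cells per well.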

Assay [11] in a line: Quantitative High-Throughput drug screen in 47 multiple myeloma cell lines against the NCATS MIPE library collection: KMS28BM_JCRB cell viability assay (AID 1919874). Note: nearly all actives have a fitted effect of over 35% in size. In a few lines: as §1
A short description of assay [12]: Quantitative High-Throughput drug screen in 47 multiple myeloma cell lines against the NCATS MIPE library collection: OCIMY7_PLB cell viability assay (AID 1918987). Note: potency is the fitted concentration of half-maximal effect; nearly all actives have a fitted effect of over 65% in size. In a few lines: as §1
Assay [13] can be described thus: Quantitative High-Throughput drug screen in 47 multiple myeloma cell lines against the NCATS MIPE library collection: OPM1_PLB cell viability assay (AID 1918989). Note: nearly all actives have a fitted effect of over 40% in size. Note: potency is the fitted concentration of half-maximal effect. The gist of the method: as §1
Assay [14] can be described thus: Quantitative High-Throughput drug screen in 47 multiple myeloma cell lines against the NCATS MIPE library collection: U266_ATCC cell viability assay (AID 1919864). Note: nearly all actives have a fitted effect of over 35% in size. Note: potency is the fitted concentration of half-maximal effect. The gist of the method:
as §1

Assay [15] can be described thus: Quantitative High-Throughput drug screen in 47 multiple myeloma cell lines against the NCATS MIPE library collection: XG1_PLB cell viability assay (AID 1919866). Note: nearly all actives have a fitted effect of over 35% in size. The gist of the method: as §1
Assay [16] is described as follows: Quantitative High-Throughput drug screen in 47 multiple myeloma cell lines against the NCATS MIPE library collection: VP6_DJ cell viability assay (AID 1919867). Note: nearly all actives have a fitted effect of over 40% in size. Note: potency is the fitted concentration of half-maximal effect. The gist of the method: as §1
Assay [17] is described as follows: Quantitative High-Throughput drug screen in 47 multiple myeloma cell lines against the NCATS MIPE library collection: KMS11_JCRBsus cell viability assay (AID 1919873). Note: nearly all actives have a fitted effect of over 50% in size. In a few lines:
as §1

Assay [18] can be described thus: Quantitative High-Throughput drug screen in 47 multiple myeloma cell lines against the NCATS MIPE library collection: OCIMY5_PLB cell viability assay (AID 1918988). Note: potency is the fitted concentration of half-maximal effect; nearly all actives have a fitted effect of over 65% in size. In a few lines:
as §1

On to `Nc1ccc(S(=O)(=O)Nc2ccnn2-c2ccccc2)cc1`, for which the Potency entry in [1], in assay [2], in [3], in assay [4], in [6] and in [7] was “inactive” each time. The Potency entry in assay [8], in assay [9], in assay [10] and in assay [11] was “inactive” throughout. Moreover, the viability in assay [5] was 145%.
`CC(C)(Sc1ccc(CCN(CCCCC2CCCCC2)C(=O)NC2CCCCC2)cc1)C(=O)O`: the Potency in assay [1] was 16.6 µM (active); in assay [2], 8.33 µM (active); in [12], 14.8 µM (active); in assay [5], 14.8 µM (active); in assay [14], 16.6 µM (active); in [9], 4.18 µM (active). Also, the Potency entry in assay [3], in assay [13], in assay [6], in assay [15], in assay [16] and in [17] was “inactive” in each case. Also, the Potency result in assay [11] was “inactive”.
For `Clc1ccc(Nc2nnc(Cc3ccncc3)c3ccccc23)cc1`, the Potency was 11.8 µM (active) in [1]; 20.9 µM (active) in assay [2]; 3.32 µM (active) in assay [12]; 6.62 µM (active) in assay [18]; 23.5 µM (active) in [16]; 14.8 µM (active) in assay [8]. For the same molecule, the Potency result in [3] and in assay [10] was “inactive” in each case.
On to `CC(C)(N)C(=O)N[C@H](COCc1ccccc1)C(=O)N1CCC2(CC1)CN(S(C)(=O)=O)c1ccccc12`, for which the Potency is 16.6 µM (active) in assay [1], 18.7 µM (active) in assay [2], 14.8 µM (active) in assay [4] and 16.6 µM (active) in [18]. Moreover, the Potency result in assay [10] was “inactive”.
Regarding `CN(C)c1ccc(Nc2nc(N)n(C(=O)c3c(F)cccc3F)n2)cc1`, the Potency in [1] was 16.6 µM (active); in assay [4], 2.35 µM (active); in assay [12] it was 2.35 µM (active); in assay [18] it was 11.8 µM (active); in [13] it was 5.26 µM (active); in [14] it was 18.7 µM (active). Besides, the Potency in [6] is 3.72 µM (active); in [16], 16.6 µM (active); in assay [7], 5.9 µM (active). The Potency entry in assay [9] is “inactive”.
Take `CC(c1cc2ccccc2s1)N(O)C(N)=O` (stereo unspecified): the Potency entry in [1], in assay [2], in assay [13], in assay [14], in [6] and in assay [7] was “inactive” in each case. Moreover, the Potency entry in assay [8], in assay [9], in assay [10], in [17] and in assay [11] was “inactive” in each case. In assay [5], the viability was 118%. Also, in assay [16], the Potency was 3.32 µM (active).
In the case of `Cc1cc(C=c2sc3nc4ccccc4n3c2=O)c(C)n1-c1ccccc1`, the Potency result in assay [1], in assay [16], in assay [7], in assay [17] and in assay [11] was “inactive” each time. For the same molecule, the Potency in assay [4] was 14.8 µM (active); in assay [18], 4.69 µM (active).
Turning to `O=C1CCc2cc(OCCCCc3nnnn3C3CCCCC3)ccc2N1`, the Potency entry in assay [1], in assay [3], in [13], in assay [14], in assay [16] and in assay [8] was “inactive” each time. Further, the Potency result in [10], in assay [17] and in assay [11] was “inactive” in each case.
As to `CCN(CC)CCCC(C)Nc1nc(C)cc(Nc2ccc3nc(C)cc(N)c3c2)n1` (stereo unspecified), the Potency entry in assay [1], in [4], in [9], in [10], in assay [17] and in assay [11] was “inactive” in each case. The Potency in assay [12] was 8.33 µM (active); in [16], 3.72 µM (active); in assay [7] it was 10.5 µM (active). In assay [5], the viability is 123%.
